From the supplement of paper PMC6555819 come the findings set out here.

This experiment has as its system VDR:RXRa (NR concentration 270 nM, RXRa partner concentration 90 nM). The experiment in a line: PBM binding z-score (relative to random genomic background probes); higher = stronger binding; sequences stand for … in GC…GCGATTGACAGCGTAGAATGAAGG
How it is done:
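Protein-binding microarray (Agilent 4x180K custom design, double-stranded 60-nt probes: 5' GC cap, 34-nt variable region, 24-nt constant primer region; full probe sequence given). Purified or IVT nuclear receptor:RXRα heterodimers (3:1 NR:RXRα, mostly 270:90 nM) or homodimers were incubated for 1 h in PBS with 2% milk and no ligand, then detected with Alexa488 antibodies. Fluorescence from o1-orientation probes (~5 replicates averaged) was converted to z-scores against 500 random hg19 background probes. Variable regions are seed direct-repeat (DR0–DR5) sites, all their single-nucleotide variants and half-site ablations.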
Sequence CGTCCAAGGTCAGCAGGTCAGCGAAAGCGACGTG showed a PBM binding z-score of 4.26.
The sequence CCAGAGAGGTGAAAGGTAACTCAGTCTGGTACGC displayed a PBM binding z-score of 1.64.
The value for ACTATTAGTTTAGACGAGGGCAACCGATAGGTTG was 0.8.
TGGAGTAGGTTAGTCGGGGCATTCAGCCAACATA came in with a PBM binding z-score of 2.43.
Take ATATGTAGGTTTTCGGGTCATTCAGTTTGCGCAT: the PBM binding z-score is 5.07.
In turn, CCGACTGGGGCAAGGCTACCATAACGCACAGCCA showed a PBM binding z-score of -0.501.
The value for GCTATTAGTTGAAAGGGCACCCGAATGATTCTCG was 0.313; that for ATCTCTAGGTAAAAGTGCAGTGAATCCCGAGGAT was 0.00627; that for ATATGTAGTTTAGCTGGGGTCATTCAGACTAGGC was 5.22.
As for TCGAGTAGGTTAGGGGCATTCATAATGGCGTCGA, the PBM binding z-score was 0.655.
CGTCCAAGGTCAGTAGGTCAGTGAAAGCGACGTG came in with a PBM binding z-score of 3.29.
As for CCAACTGGGCCAAGGTCATTGATCAGTCAAAGCA, the PBM binding z-score turned out to be 3.1.
Consider TCTTGTAGATCAACAGTAGGTTAAGAAAGATCGA, for which the PBM binding z-score was 0.333.
In turn, ACTTACGGGTCAATGAGGTTATAGCACGCGTATA came in with a PBM binding z-score of 7.74.
Sequence TCATATAGGTAAAAGGTGCAAGTCGGTGTGGTAA displayed a PBM binding z-score of 1.09.
With AGTCAACGTTCAGGACGAGGTAACGTAAAGCACG, the PBM binding z-score is -0.317.
The value for ACAGACAGGTGATGAATGTAACTCAGGCTATCAT was -0.0862; that for CGTACTGGGCCATCAGGTCATTGATATCAACGTT was 1.97; that for TCTGCTAGGTCAACGATGGTCCGCTAATCTGCTA was 1.14.
In turn, ACAGACAGGTGATGAAGGTAAATCAGGCTATCAT returned a PBM binding z-score of 0.133.
In turn, AGAACGAGGGCAATGAGTCGATAGCACGGGTGGC registered a PBM binding z-score of 2.39.
For TCTGTTAGTTGATTAGGGCAACCGAAACAGCGGA the value was 0.452.
In turn, GCATATAGGTAATACAAGGTGTAAGTCCGATTGT registered a PBM binding z-score of -0.12.
The value for CGTACTGGGCCACGAAAGGTCATTGATTCAGTGA was 4.47.
For CCAGACAGGTGAGAACGTAACTCAGCCTCGATTA the value was -0.0392; for CCTCGGAGAACAGAAGGTCAGAGCTGTCCGCTTT, 1.03.
The sequence TGAATAAGGTTATAAGATCAGGGAACGTTGCAAA had a PBM binding z-score of 0.743.
As to CGAACTAGGTCAAGGACACTGAATCTCCGCACGC, the PBM binding z-score came to 1.57.
For CGTCCAAGGTCACAGGTCAGTGAAGAGATGACGG the value was 4.91; for TCATATAGGTAAATGCTAGGTGAAAATCCGATCT, 0.793.
As for AATACAGGGTCATCGTAAGCCAGAGTACGCACAG, the PBM binding z-score worked out at 4.87.
Take GATCGGAGGACAAGGTCAGAGCTTTGTCCGTAGA: the PBM binding z-score worked out at 1.44.
For CCTATTAGTTGAACATAAGGGCAACCGAAGCTCG, the PBM binding z-score came to 0.603.
CAGCCTAGGTCCGGGCCAGTATAGGAGGAACGTT: the PBM binding z-score was -0.982.
CCTAGTTGGTCAGTAGGTCACACACCGGATATGA displayed a PBM binding z-score of 1.91.
For AGTCAAAGTTCAGGAAGAGGTAACGTAAAGCACG the value was 2.96.
Regarding TCGCCTAGGTCATGCGGGCCAGTATAGTGTCGGC, the PBM binding z-score turned out to be 3.04.
For CGTCAAAGTTCAAGGTAACGCAACAGAAAGCAGC the value was 3.67; for ACTATTAGTTGACTTAGGGCTACCGATACGACGC, -0.0525.
The value for ACTAGCAGGCCAAGCGTCACTCAAGATTAGTCCG was -0.477.
